Screens (PubChem BioAssay)
Compounds with a hit are over-represented: about 12% of the library has one in this group of screens.
AmpC detergent – blocks E. coli AmpC beta-lactamase in detergent assay; P00811; actives 0.041% (n = 370,000); Potency, µM (doses to about 114 µM), most hits filed as inhibitors; AmpC hydrolysis of nitrocefin, absorbance 480 nm, 0.01% Triton; note: nearly all actives have a fitted effect of over 25% in size
Target sequence (P00811 whole entry, looked up): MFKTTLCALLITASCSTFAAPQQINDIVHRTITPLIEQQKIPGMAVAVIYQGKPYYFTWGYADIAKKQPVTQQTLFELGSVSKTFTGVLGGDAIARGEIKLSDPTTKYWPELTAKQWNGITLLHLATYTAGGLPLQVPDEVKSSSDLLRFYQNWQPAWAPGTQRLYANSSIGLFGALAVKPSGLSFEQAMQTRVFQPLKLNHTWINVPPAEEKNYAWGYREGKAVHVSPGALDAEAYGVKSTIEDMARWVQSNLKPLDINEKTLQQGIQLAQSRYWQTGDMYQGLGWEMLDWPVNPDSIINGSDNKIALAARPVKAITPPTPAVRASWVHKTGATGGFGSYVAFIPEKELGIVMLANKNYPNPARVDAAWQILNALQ
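20 mM phosphate pH 7.0 + 0.01% (detergent screen) or 0.0001% Triton X-100; 5.3 nM AmpC reagent; cpd preinc 15 min RT; nitrocefin (800 uM stock) to start; A480 q20 s × 4 min; Activity was normalised to no-enzyme and no-compound control wells.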
AmpC no deterg – blocks E. coli AmpC beta-lactamase in detergent-free assay; actives 0.52% (n = 330,000); AmpC nitrocefin hydrolysis, absorbance 480 nm, 0.0001% Triton; Potency, µM (series often up to 57.1 µM), most hits filed as inhibitors; P00811; note: nearly all actives have a fitted effect of over 20% in size
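AmpC (5.3 nM in the dispensed reagent) in 20 mM phosphate pH 7.0 with 0.01% (detergent screen) or 0.0001% Triton X-100 was preincubated with compounds for 15 min at room temperature. Nitrocefin was then added from an 800 uM solution, and hydrolysis was followed at 480 nm.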
Pf growth 48h – inhibits P. falciparum growth in the first generation, 48 h | Potency, µM (highest dose often 28.7 µM), actives largely listed as inhibitors | actives 5.9% (n = 310,000) | AID 504832 | P. falciparum luciferase growth in erythrocytes, 48 h
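In quantitative HTS format, infected erythrocytes bearing luciferase-reporter parasites were treated for a single generation at 37 C. Luminescence after adding detection reagent served as the growth measure.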
Sm TGR block – S. mansoni TGR enzyme inhibition. AID 485364. Potency, µM (highest dose often 114 µM), actives largely listed as inhibitors. Q962Y6. actives 3% (n = 360,000). purified TGR, DTNB reduction, TNB absorbance 405 nm; note: nearly all actives have a fitted effect of over 60% in size
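TGR 20 nM + NADPH 100 uM (dispensed conc.), cpd preinc 15 min RT; start with NADPH (500 uM addition) then DTNB (15 mM addition). Kinetic TNB absorbance, 405 nm filter. Four-parameter Hill fit across titration.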
SARS PLpro yeast – inhibitors of SARS-CoV papain-like protease in yeast; Potency, µM (titrated, usually from 32.9 µM), hits mostly activators; S. cerevisiae expressing SARS-CoV PLpro, growth rescue; AID 485353; actives 0.19% (n = 330,000); calls by dose curve; note: nearly all actives have a fitted effect of over 55% in size
Pf growth 96h – P. falciparum growth inhibition at 96 hour, primary screen for plastid delayed-death inhibitors | P. falciparum luciferase reporter growth, 96 h | Potency, µM (titrated, usually from 28.7 µM), usual class: inhibitors | actives 6.9% (n = 320,000)
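P. falciparum expressing integrated firefly luciferase, in erythrocytes at 2% hematocrit, 0.05% parasitemia, incubated with compounds 96 h at 37 C, 5% CO2. Growth inhibition read as loss of luminescence; two-generation exposure targets delayed-death apicoplast inhibitors.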
Of the large screens only hits and unclear results are named; the others gave an inactive call. Unless noted, calls come from the whole dose curve; as a rule, active = well fitted curve in the direction sought with a large enough effect; inconclusive = small, poorly fitted or top-dose-only effect, or another doubt; inactive = no such curve, though single readings can be large; an effect the other way counts as inactive or inconclusive.

CC(C)CC(=O)Nc1nnc(S(=O)(=O)N2CCCCCC2)s1	none
CCCn1c(SCC(=O)N2CCc3ccccc32)nnc1-c1ccco1	Pf growth 48h inconclusive, Pf growth 96h inconclusive
Cc1cc(C)n(CCc2nc3c4ccccc4nc(SCc4ccc(Cl)cc4)n3n2)n1	none (no result: AmpC no deterg, Pf growth 48h, SARS PLpro yeast, Pf growth 96h)
O=C(NCc1ccccc1F)c1ccc2c(c1)OCCO2	none
COc1ccc(OCC(=O)NCc2ccc3c(c2)CCN3C(=O)c2ccccc2)cc1	none (no result: AmpC no deterg, Pf growth 48h, SARS PLpro yeast, Pf growth 96h)
COCCN(C(=O)COC(=O)Cc1c[nH]c2ccccc12)c1c(N)n(Cc2ccccc2)c(=O)[nH]c1=O	AmpC detergent inconclusive, Pf growth 48h inconclusive
CCOC(=O)C1(CCCc2ccccc2)CCN(Cc2nccn2CC)CC1	Pf growth 48h 10µM, Pf growth 96h inconclusive
O=C1NC(=S)NC(=O)C1=Cc1ccc2c(c1)CCN2CCCCl	AmpC detergent inconclusive, Sm TGR block 14µM
Cc1csc(N(C(=O)c2cccc(S(=O)(=O)N3CCCC3)c2)c2ccccc2)n1	Pf growth 96h inconclusive (no result: Pf growth 48h)
CN(C)c1cc[n+](CC(O)C[n+]2ccc(N(C)C)cc2)cc1	Pf growth 48h 9.3µM, Pf growth 96h 4.7µM
CC(C)Cc1ccc(CN2CCCC(NC(=O)c3ccnn3C)C2)cc1 (stereo not given)	Pf growth 48h inconclusive
CCOC(=O)Cc1c(C)nc2c(-c3cccc(Br)c3)c[nH]n2c1=O	AmpC detergent inconclusive, Pf growth 48h inconclusive
COc1cc(CN2CCCC(CO)(Cc3ccccc3)C2)ccc1O (stereo not given)	Pf growth 96h 10µM
CSc1cccc(CN2CCN(Cc3ccccc3)C(CCO)C2)c1 (stereo not given)	none
CC(=O)Nc1ccc(-c2csc(NC(=O)CCNC(=O)c3ccco3)n2)cc1	none (no result: AmpC detergent, Pf growth 48h, Sm TGR block, Pf growth 96h)
O=C(C1=C(O)C(=O)N(CCc2ccccc2)C1c1ccncc1)c1cc2ccccc2o1 (stereo not given)	none (no result: Sm TGR block)
COc1ccc(N=C2SC(C(=O)N3CCN(c4ccc([N+](=O)[O-])cc4)CC3)CC(=O)N2C)cc1 (stereo not given)	Pf growth 48h 15µM (no result: Sm TGR block)
CCCn1c(C2CCCN2c2nc(-c3cccc(Br)c3)cs2)nc2cc(Cl)c(Cl)cc21 (stereo not given)	Pf growth 48h 12µM, Sm TGR block inconclusive, Pf growth 96h 9.3µM
COc1ccc(/C=C(\NC(=O)c2ccc(C)cc2)C(=O)NCCCn2ccnc2)cc1	none
CCc1ccc(NC(=O)NCCN2CCN(c3ccc(OC)cc3)CC2)cc1	Pf growth 96h 13µM
COc1cccc(CNc2nc(-c3cccnc3)nc3ccccc23)c1	Pf growth 96h inconclusive
O=C1CSC(c2ccc3c(c2)OCO3)N1c1ccc(Oc2ccccc2)cc1 (stereo not given)	Pf growth 48h inconclusive, Sm TGR block 32µM
CCc1cc(C(=O)OC)c(NC(=O)CN2CCN(C(=O)C3CCCO3)CC2)s1 (stereo not given)	Pf growth 48h inconclusive, Sm TGR block inconclusive, Pf growth 96h 0.66µM
CCCCN(CCCNC(=O)c1c(C)oc2nc[nH]c(=O)c12)Cc1ccccc1	AmpC detergent inconclusive (no result: AmpC no deterg, Pf growth 48h, SARS PLpro yeast, Pf growth 96h)
CCOC(=O)C1CCCN(C(=O)c2cccc(S(=O)(=O)N(C)c3ccc(C)cc3)c2)C1 (stereo not given)	AmpC detergent inconclusive, Pf growth 48h 13.1µM, Pf growth 96h inconclusive
COC(=O)C1=C(C)NC(C)=C(C(=O)OCCN2CCN(C(c3ccccc3)c3ccccc3)CC2)C1c1cccc([N+](=O)[O-])c1 (stereo not given)	Pf growth 48h 1.7µM, Pf growth 96h 2.4µM (no result: AmpC detergent, AmpC no deterg, Sm TGR block, SARS PLpro yeast)
Cn1nnnc1Sc1ncnc2scc(-c3ccc(F)cc3)c12	Pf growth 96h inconclusive
OCCC1CN(Cc2ccccc2-c2ccco2)CCN1C1CCCC1 (stereo not given)	Pf growth 48h 9.3µM, Pf growth 96h inconclusive
COc1ccccc1NC(=S)NC1CCCCCCCCCCC1	Pf growth 48h 1.47µM, Pf growth 96h inconclusive
COCCNC(=O)c1cc2c(=O)[nH]c3ccccc3c2s1	Pf growth 48h inconclusive, Pf growth 96h 1.17µM
COCCn1nnnc1C(C(C)C)N(Cc1ccccc1)Cc1cc2cc(OC)ccc2[nH]c1=O (stereo not given)	Pf growth 48h 8.3µM
COc1cccc(-c2ncc3ccccc3c2COC(=O)N(C)C)c1	Pf growth 96h inconclusive
CC(C)CCC(CCNCc1ccccn1)c1ccc(Cl)cc1 (stereo not given)	Pf growth 48h 3.3µM, Pf growth 96h 3.3µM
COc1ccc(C(=O)NC2CCc3ccccc32)cc1OC1CCN(C(C)=O)CC1 (stereo not given)	Pf growth 48h inconclusive, Pf growth 96h 13.1µM
CCOc1cc2sc(N3CCC(C(=O)Nc4ccc(C)cc4C)CC3)nc2cc1Br	none (no result: AmpC no deterg, Pf growth 48h, SARS PLpro yeast, Pf growth 96h)
O=C1C(=O)N(CCCn2ccnc2)C(c2ccc(Cl)cc2)/C1=C(\O)c1ccc2c(c1)OCCO2 (stereo not given)	none
COc1ccc(OCCC(=O)OCC(=O)NCc2ccco2)cc1	Sm TGR block 50.1µM
CS(=O)(=O)Nc1ccc(C2=NN(C(=O)c3ccco3)C(c3cccc(F)c3)C2)cc1 (stereo not given)	Pf growth 48h 13µM, Pf growth 96h inconclusive
CCCCOc1cccc(OCCCC)c1C(=O)Nc1cc(C)on1	AmpC detergent inconclusive, Pf growth 48h 2.1µM
O=C(CSc1ccc(Cl)cc1)Nc1cccc(-c2nc3ccccc3[nH]2)c1	Pf growth 48h 3.7µM, Pf growth 96h inconclusive
O=C(NCc1ccc(Cl)cc1)c1cnc2sc(N3CCCCCC3)nn2c1=O	none (no result: AmpC no deterg, Pf growth 48h, SARS PLpro yeast, Pf growth 96h)
CC(C)(C)NC(=O)CN(Cc1ccco1)C(=O)CCC(=O)Nc1nccs1	Pf growth 96h inconclusive
CC1CCN(Cc2c(O)ccc3c2O/C(=C\c2ccco2)C3=O)CC1	Pf growth 48h 15µM, Sm TGR block 1µM, Pf growth 96h 10µM
Cc1ccn2c(NC(=O)c3cccs3)c(-c3ccccc3)nc2c1	AmpC detergent inconclusive, Pf growth 96h inconclusive
O=C(CSc1ccc(F)cc1)NC1CCCCC1	none
COCc1cc(C)nc(N/N=C/c2ccc(-c3ccc(Cl)cc3[N+](=O)[O-])o2)c1C#N	Sm TGR block 8.9µM
COc1ccc2c(c1)c1c(c(=O)n(-c3cccc(C)c3)c(=O)n1CC(=O)N1CCCC1)n2C	none (no result: AmpC no deterg, Pf growth 48h, SARS PLpro yeast, Pf growth 96h)
O=C(Nc1ccc(S(=O)(=O)Nc2ncccn2)cc1)C(F)(F)F	SARS PLpro yeast 5µM
